Consider 38 compounds from PubChem BioAssay (NCI).

About 79,000 compounds went through this panel and 15% of them were active in at least one assay; those are over-represented in the sample as a whole. A number with no mark means an inactive call. The source made the active and inactive calls. Rule as the data show it: active = growth inhibition above about 70%; inactive = the rest.

Assay [1] can be described thus: NCI Yeast Anticancer Drug Screen. Data for the rad50 strain (AID 155).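 Also: 0% = growth of vehicle-only cultures of the same strain.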 The following applies: S. cerevisiae rad50 strain growth inhibition; at 50.0 µM; active compounds read high. In outline:
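Readout: growth inhibition relative to vehicle-treated cultures. Compound exposure was carried out in a genetically defined yeast strain deficient in DNA damage repair.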

The nature of assay [2]: NCI Yeast Anticancer Drug Screen. Data for the mec2-1 strain (AID 157). Conditions: S. cerevisiae mec2-1 strain, at 50.0 µM, active compounds read high. In outline: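 Yeast mec2-1 mutant treated with compound. Readout: growth inhibition vs vehicle controls.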
Assay [3] in a line: NCI Yeast Anticancer Drug Screen. Data for the sgs1 mgt1 strain (AID 161).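 Also: 0% = growth of cultures given vehicle only.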 The following applies: S. cerevisiae sgs1 mgt1 strain, at 50.0 µM, active compounds read high. The essentials:
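Inhibition of yeast growth, normalised to vehicle-treated controls, is reported for a strain bearing genetic alterations in DNA damage repair.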

The nature of assay [4]: NCI Yeast Anticancer Drug Screen. Data for the cln2 rad14 strain (AID 165).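 Also: 0% = growth equal to vehicle treated cultures.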 Conditions: S. cerevisiae cln2 rad14 strain, at 50.0 µM, active compounds read high. The essentials: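 cln2 rad14 yeast strain; compound exposure; growth inhibition read vs vehicle controls.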
Assay [5] can be described thus: NCI Yeast Anticancer Drug Screen. Data for the bub3 strain (AID 167). Conditions: S. cerevisiae bub3 mutant strain, at 50.0 µM, active compounds read high. The essentials: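 Readout: yeast growth inhibition, expressed relative to vehicle-only wells. The test organism is a mutant strain from a panel with lesions in DNA repair or checkpoint genes.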
Assay [6] in a line: NCI Yeast Anticancer Drug Screen. Data for the mlh1 rad18 strain (AID 175). Conditions: S. cerevisiae mlh1 rad18 strain growth inhibition; at 50.0 µM; active compounds read high. The essentials:
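Yeast w/ defined DNA-repair lesions; compound exposure; growth vs vehicle controls → % inhibition.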

In the case of `CSc1ncnc2c1ncn2CCC(=O)O`, the growth inhibition in assay [1] was -33.9%; in assay [2], 11.4%; in assay [3] it was -42.1%; in assay [4], 8.8%; in assay [5], -13.9%; in assay [6], -19.4%.
Consider `O=C(O)C(S)c1ccc2ccccc2c1` (stereo not drawn), for which the growth inhibition is 28.6% in assay [1]; 19.9% in assay [2]; 20.2% in assay [3]; 18.6% in assay [4]; 12.3% in assay [5]; 13.2% in assay [6].
Consider `C[Si](C)(CCCOCC1CO1)O[Si](C)(C)CCCOCC1CO1` (stereo not drawn), for which the growth inhibition in assay [1] was 26.9%; in assay [2], -29.4%; in assay [3], -5.05%; in assay [4], 17.6%; in assay [5], -8.4%; in assay [6], -31.1%.
In the case of `CSc1nc(N)c(NS(=O)(=O)c2ccc([N+](=O)[O-])cc2)c(=O)[nH]1`, the growth inhibition is 4.35% in assay [1]; -8.05% in assay [2]; 5.65% in assay [3]; -3.95% in assay [4]; 10.1% in assay [5]; 14.1% in assay [6].
In the case of `Nc1nc(Cl)cc(NCC(O)CO)n1` (stereo not drawn), the growth inhibition in assay [1] was 7.55%; in assay [2], 2.35%; in assay [3], -1.45%; in assay [4], 6.65%; in assay [5], -0.25%; in assay [6], -2.55%.
Consider `CCOC1CS(=O)(=O)CC(OCC)O1` (stereo not drawn), for which the growth inhibition in assay [1] is 3.35%; in assay [2], 6.05%; in assay [3], 4.9%; in assay [4], -30.6%; in assay [5], -8.35%; in assay [6], 13.8%.
With `CCOc1ccccc1Br`, the growth inhibition in assay [1] was -2.05%; in assay [2], 8.65%; in assay [3] it was -2.05%; in assay [4] it was -9.8%; in assay [5] it was 1%; in assay [6], -38.2%.
As for `COC(=O)/C=C/CCCC1CCCCC1`, the growth inhibition was -7.8% in assay [1]; -3.85% in assay [2]; 4.9% in assay [3]; 0.45% in assay [4]; -14.9% in assay [5]; -13.9% in assay [6].
On to `CC(C(=O)O)/C(=C\c1ccccc1)C(=O)O` (stereo not drawn), for which the growth inhibition is 16.6% in assay [1]; 7.25% in assay [2]; 21.6% in assay [3]; -17.5% in assay [4]; 12.6% in assay [5]; 11.4% in assay [6].
With `Cc1ccc2c(c1)nc1n2C(c2c(F)cccc2F)SC1` (stereo not drawn), the growth inhibition in assay [1] is 0.15%; in assay [2], -6.45%; in assay [3], 26.9%; in assay [4], 13.4%; in assay [5] it was 29.3%; in assay [6], -3.7%.
For the compound `Cc1[nH]c(=O)c2ccccc2c1O`, the growth inhibition in assay [1] is 10.6%; in assay [2], -8.15%; in assay [3], -3.7%; in assay [4] it was 6.35%; in assay [5] it was -17.2%; in assay [6] it was -1.35%.
For `CC(C)(C)/C=C/N=NNc1ccccc1C(=O)NC(C)(C)C`, the growth inhibition in assay [1] was 9.5%; in assay [2] it was 0.2%; in assay [3], 1.8%; in assay [4], -54.5%; in assay [5], -2%; in assay [6], 12.1%.
As to `CC(=O)Cn1c(=O)oc2ccccc2c1=O`, the growth inhibition in assay [1] is 22.6%; in assay [2], -9%; in assay [3], -10.7%; in assay [4], 49.5%; in assay [5], 17.9%; in assay [6], 10.1%.
Consider `c1ccc(SSc2ccc3ccccc3c2)cc1`, for which the growth inhibition was 22.4% in assay [1]; 39.1% in assay [2]; 32.6% in assay [3]; 24.6% in assay [4]; 31.4% in assay [5]; 28.3% in assay [6].
Consider `O/N=C1/C(=C/c2ccccc2)CCCC1C(NO)c1ccccc1` (stereo not drawn), for which the growth inhibition in assay [1] was 27.9%; in assay [2], 10.2%; in assay [3], 27.2%; in assay [4], 28.1%; in assay [5], 17.1%; in assay [6], 57.6%.
As to `O=C1C(O)=C(c2ccccc2)C(=O)N1c1ccccc1`, the growth inhibition was -25.2% in assay [1]; -9.05% in assay [2]; -11.7% in assay [3]; -62.5% in assay [4]; 6.65% in assay [5]; 9.5% in assay [6].
In the case of `Cn1c(N2CCCC2)c(C=O)c(=O)n(C)c1=O`, the growth inhibition in assay [1] was 4.5%; in assay [2], 1.45%; in assay [3], 8.6%; in assay [4] it was 21.3%; in assay [5] it was -10.9%; in assay [6] it was -15.1%.
With `O=C(O)COc1ccccc1C1CCCCC1`, the growth inhibition is 0.15% in assay [1]; 7.6% in assay [2]; 6.25% in assay [3]; -4.9% in assay [4]; -18.6% in assay [5]; -2.2% in assay [6].
On to `COc1ccc(-c2cc3cc(OC)c(OC)cc3c[n+]2C)cc1OC`, for which the growth inhibition in assay [1] is 28.3%; in assay [2], 5.4%; in assay [3], 5.6%; in assay [4], 16.1%; in assay [5] it was -2.3%; in assay [6] it was -0.55%.
For the compound `CN(C)S(=O)(=O)c1ccc(CCc2ccc(S(=O)(=O)N(C)C)cc2)cc1`, the growth inhibition in assay [1] is 13.6%; in assay [2], 2.65%; in assay [3] it was -12.7%; in assay [4] it was 5.9%; in assay [5], 6.35%; in assay [6], 6.2%.
In the case of `CC(=O)/C(=C/n1c(=S)sc2ccccc21)C(=O)Nc1ccc([N+](=O)[O-])cc1`, the growth inhibition in assay [1] was 6.4%; in assay [2], 4.55%; in assay [3], -2.45%; in assay [4] it was -15.8%; in assay [5], -19.8%; in assay [6] it was -8.7%.
For `O=C(Nc1ccc(Cl)cc1[N+](=O)[O-])Oc1ccc(-c2ccccc2)cc1`, the growth inhibition in assay [1] was 23.4%; in assay [2], 58.5%; in assay [3], 48.1%; in assay [4], 8.3%; in assay [5], 78.8% (active); in assay [6] it was 66%.
Regarding `CCOC(=O)/C=C1\CONC(c2ccc(OC)cc2)=N1`, the growth inhibition is -9.1% in assay [1]; -5.3% in assay [2]; -12.4% in assay [3]; -19.2% in assay [4]; 3.4% in assay [5]; 2% in assay [6].
Take `CCC(c1ccc(C(C)=O)c(O)c1)C(CC)c1ccc(C(C)=O)c(O)c1` (stereo not drawn): the growth inhibition was 9.65% in assay [1]; 9.75% in assay [2]; 22.6% in assay [3]; 8.7% in assay [4]; 2.8% in assay [5]; 30.4% in assay [6].
Turning to `c1ccc(Cn2nnc(-c3ccccc3)n2)cc1`, the growth inhibition in assay [1] was 19.3%; in assay [2], 8.45%; in assay [3], 5.3%; in assay [4] it was -10.3%; in assay [5], 32.9%; in assay [6], 18.4%.
With `CCOC(=O)Nn1c(C)nnc1CC#N`, the growth inhibition was -3.05% in assay [1]; -2.4% in assay [2]; -8.1% in assay [3]; -16.8% in assay [4]; 0.65% in assay [5]; 18.7% in assay [6].
With `COc1nc2[nH]ccc2c(=O)[nH]1`, the growth inhibition in assay [1] is -23.8%; in assay [2] it was -25.2%; in assay [3], -31.8%; in assay [4], 3.15%; in assay [5], -11.3%; in assay [6], -11.1%.
For `OCc1ccccc1CN1CCCC1`, the growth inhibition in assay [1] was 8.65%; in assay [2] it was 1.15%; in assay [3], 17.8%; in assay [4], -40.1%; in assay [5] it was 8.1%; in assay [6], -14.3%.
As to `CC(C)(C)NC(=O)Oc1ccc(-c2ccccc2)cc1Cl`, the growth inhibition in assay [1] was 98.8% (active); in assay [2], 99.5% (active); in assay [3], 99.2% (active); in assay [4] it was 98.3% (active); in assay [5], 99.3% (active); in assay [6], 99.3% (active).
Regarding `O=c1[nH]c(-c2ccc(Cl)cc2)cs1`, the growth inhibition was -1.25% in assay [1]; -14.8% in assay [2]; -7% in assay [3]; -5.65% in assay [4]; -19.9% in assay [5]; -16.1% in assay [6].
Consider `Cc1ccc(-c2nc3scc(C)n3n2)cc1`, for which the growth inhibition was 0.85% in assay [1]; 6.6% in assay [2]; -4.5% in assay [3]; -29% in assay [4]; 7.65% in assay [5]; 8.85% in assay [6].
`CNCCN(C)Cc1ccccc1`: the growth inhibition in assay [1] is -17.4%; in assay [2] it was -24.6%; in assay [3] it was -3.8%; in assay [4], 11%; in assay [5], 10.7%; in assay [6], -8.3%.
Regarding `CC/C(C)=N/NC(=O)c1ccc([N+](=O)[O-])cc1`, the growth inhibition in assay [1] was 22.7%; in assay [2], 12%; in assay [3], 20.8%; in assay [4], 8.6%; in assay [5] it was 0.95%; in assay [6] it was 16.6%.
`[N-]=[N+]=NC12CC3C4CC5CC3C(C1)C(C5)C4C2`: the growth inhibition in assay [1] was 10.3%; in assay [2], 0.6%; in assay [3] it was -6.65%; in assay [4] it was 10.2%; in assay [5], -6.15%; in assay [6], -8.45%.
Consider `CSc1ccc(NC(=O)SCc2ccccc2)cc1`, for which the growth inhibition in assay [1] is -3.5%; in assay [2], 5.15%; in assay [3], 1%; in assay [4], -2.7%; in assay [5], 15.9%; in assay [6], 8.55%.
Turning to `CC1=C(CCC(C)CO)OC2CC3C4CC=C5CC(O)CCC5(C)C4CCC3(C)C12` (stereo not drawn), the growth inhibition in assay [1] is 19.1%; in assay [2] it was -0.65%; in assay [3], 43.4%; in assay [4], 9.95%; in assay [5], 6.3%; in assay [6], 0.85%.
For `O=C(/C=C\c1ccccc1)C(C(=O)/C=C/c1ccccc1)C(=O)c1ccccc1` (stereo not drawn), the growth inhibition is -1.5% in assay [1]; -3.05% in assay [2]; 3.15% in assay [3]; 14.9% in assay [4]; -1.25% in assay [5]; 32.8% in assay [6].
Turning to `Cc1ccc(Cl)c(NC(=O)COc2ccc(Cl)cc2)c1`, the growth inhibition in assay [1] is -1.2%; in assay [2], 28.3%; in assay [3] it was 22.3%; in assay [4], -6.6%; in assay [5], 32.7%; in assay [6], 26.4%.
